Results as given in PubChem BioAssay (NCI).
About 83,000 compounds went through this panel and 20% of them were active in at least one assay; those are over-represented in the sample as a whole.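 How to read the values: 0–100, growth inhibition (40 = 60% inhibited); 0, no net growth; -100 to 0, cell death (-40 = 40% of starting cells died; -100 = all dead).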 Unmarked numbers belong to inactive results. Activity calls are given as the source filed them. How the source made its calls: active means growth percent below 10; inactive means the rest.

Tests used:
Test in all cases: NCI-60 one-dose screen, 48 h (100 = growth as untreated, 0 = no growth, -100 = all killed)
Conditions in all cases: 10 µM unless noted
[1] = test system: SR leukemia
[2] = test system: RPMI-8226 leukemia
[3] = test system: OVCAR-8 ovarian
[4] = test system: OVCAR-5 ovarian
[5] = test system: OVCAR-4 ovarian
[6] = test system: SK-OV-3 ovarian
[7] = test system: IGROV1 ovarian
[8] = test system: HS 578T breast
[9] = test system: NCI/ADR-RES ovarian
[10] = test system: T-47D breast
[11] = test system: BT-549 breast
[12] = test system: MDA-MB-435 melanoma
[13] = test system: SW-620 colon
[14] = test system: MCF7 breast
[15] = test system: HCT-116 colon
[16] = test system: HCC-2998 colon
[17] = test system: KM12 colon

Cc1occc1-c1nc2s/c(=C/c3ccc(-c4cc(C(F)(F)F)ccc4Cl)o3)c(=O)n2n1
growth [1]: 101% | growth [2]: 99.5% | growth [3]: 103% | growth [4]: 105% | growth [5]: 102% | growth [6]: 110% | growth [7]: 103% | growth [8]: 98.1% | growth [9]: 109% | growth [10]: 92.7% | growth [11]: 108% | growth [12]: 101% | growth [13]: 101% | growth [14]: 90% | growth [15]: 102% | growth [16]: 106% | growth [17]: 99.9%

CC[C@@H](CO)Nc1ccc2ncc(C#Cc3cncc(C(=O)Nc4ccc(CN5CCN(C)CC5)c(C(F)(F)F)c4)c3)n2n1
growth [1]: -24.4% (active) | growth [2]: -34.5% (active) | growth [3]: -57.6% (active) | growth [4]: -14% (active) | growth [5]: -44.1% (active) | growth [6]: -40% (active) | growth [7]: -25.4% (active) | growth [8]: -41.5% (active) | growth [9]: 55.1% | growth [10]: -75.8% (active) | growth [11]: -91.7% (active) | growth [12]: -88% (active) | growth [13]: -44.8% (active) | growth [14]: -69.6% (active) | growth [15]: -92.5% (active) | growth [16]: -43.2% (active) | growth [17]: -34.1% (active)

CN(C)CCCOc1ccc2c(c1)CN(C(=O)c1cc(C(=O)N3Cc4cccc(F)c4C3)ccc1O)C2
growth [1]: 96.8% | growth [2]: 98.9% | growth [3]: 101% | growth [4]: 108% | growth [5]: 99% | growth [6]: 112% | growth [7]: 113% | growth [8]: 92.9% | growth [9]: 107% | growth [10]: 100% | growth [11]: 125% | growth [12]: 103% | growth [13]: 105% | growth [14]: 83.2% | growth [15]: 106% | growth [16]: 114% | growth [17]: 106%

COc1ccc(OC)c(-c2nc(SCC(=O)c3ccc(Br)cc3)nc(Nc3ccc(S(N)(=O)=O)cc3)c2C#N)c1
growth [1]: 13.9% | growth [2]: 51.2% | growth [3]: 62.8% | growth [4]: 73.3% | growth [5]: 57.3% | growth [6]: 79.9% | growth [7]: 54.7% | growth [8]: 13.4% | growth [9]: 74.4% | growth [10]: 71.1% | growth [11]: 49.4% | growth [12]: -18.6% (active) | growth [13]: 36% | growth [14]: 28.9% | growth [15]: 15.4% | growth [16]: 70.9% | growth [17]: 20.9%

CN(C)CCN(C)c1ccc2ncc(C#Cc3cncc(C(=O)Nc4ccc(CN5CCN(C)CC5)c(C(F)(F)F)c4)c3)n2n1
growth [1]: -17.4% (active) | growth [2]: -33.9% (active) | growth [3]: 63.6% | growth [4]: 91.5% | growth [5]: -0.365% (active) | growth [6]: 118% | growth [7]: 45.5% | growth [8]: 59.9% | growth [9]: 37.1% | growth [10]: 101% | growth [11]: 111% | growth [12]: 48.4% | growth [13]: -44.9% (active) | growth [14]: -63.7% (active) | growth [15]: -85.9% (active) | growth [16]: 33.9% | growth [17]: -39.8% (active)

COc1cc(-c2nc3sccn3c2-c2ccnc(S(C)(=O)=O)n2)ccc1F
growth [1]: 86.3% | growth [2]: 91.9% | growth [3]: 98.3% | growth [4]: 98.3% | growth [5]: 98.2% | growth [6]: 113% | growth [7]: 98.1% | growth [8]: 101% | growth [9]: 95.7% | growth [10]: 97.9% | growth [11]: 92.2% | growth [12]: 91.5% | growth [13]: 99% | growth [14]: 84.1% | growth [15]: 103% | growth [16]: 100% | growth [17]: 102%

CNCc1cccc2c1OCCCCCCC(C)(O)CC(C)(C)S(=O)(=O)c1ccc(cc1)-c1cnc(N)c(n1)C(=O)N2 (stereo unspecified)
growth [1]: -36.6% (active) | growth [2]: -41.9% (active) | growth [3]: 55.3% | growth [4]: 55.9% | growth [5]: 30.3% | growth [6]: 38.1% | growth [7]: 3.36% (active) | growth [8]: 24.1% | growth [9]: 43.2% | growth [10]: 56.1% | growth [11]: 27.9% | growth [12]: -85.6% (active) | growth [13]: 5.13% (active) | growth [14]: -58.1% (active) | growth [15]: -82.3% (active) | growth [16]: -6.01% (active) | growth [17]: -68.1% (active)

COc1ccc2[nH]cc(-c3csc4nc(-c5ccccc5)cn34)c2c1
growth [1]: 20.1% | growth [2]: 5.78% (active) | growth [3]: 24.1% | growth [4]: 46.2% | growth [5]: 56.5% | growth [6]: 16.1% | growth [7]: 41.6% | growth [8]: -3.7% (active) | growth [9]: 5.97% (active) | growth [10]: 30.7% | growth [11]: 45.8% | growth [12]: -47.7% (active) | growth [13]: 25.1% | growth [14]: 11.5% | growth [15]: 4.36% (active) | growth [16]: 6.03% (active) | growth [17]: 11.6%
